E coli RNAP = E. coli RNAP inhibitors, biochemical | DNA-directed RNA polymerase subunit beta (Escherichia coli (strain K12)), P0A8V2 | E. coli RNA polymerase, fluorescence transcription assay | inhibition, %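 (tested at 10 µM)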 | hit rate 0.2% among 62,000 | AID 559, 2006; in the data active = inhibition above about 20%;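 also: 0% = enzyme without compound and 100% = no enzyme blank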
PTK2B oligo ant = antagonists of Pyk2 self-association, primary screen, Q293 cells, FERM NanoBiT luminescence, HTS; hit rate 0.83% among 99,000; AID 1347419, 2020; active compounds read low; Protein-tyrosine kinase 2-beta (Homo sapiens), Q14289; z-score (the deposit names both 25 µM and 10 µM);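 active = Z-score of -3 or lower, scaled per plate to the spread of control and sample wells; inactive = z-score above -3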;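 also: negative z-score means lost luminescence so less FERM oligomerization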
Target sequence (Q14289 whole entry, looked up): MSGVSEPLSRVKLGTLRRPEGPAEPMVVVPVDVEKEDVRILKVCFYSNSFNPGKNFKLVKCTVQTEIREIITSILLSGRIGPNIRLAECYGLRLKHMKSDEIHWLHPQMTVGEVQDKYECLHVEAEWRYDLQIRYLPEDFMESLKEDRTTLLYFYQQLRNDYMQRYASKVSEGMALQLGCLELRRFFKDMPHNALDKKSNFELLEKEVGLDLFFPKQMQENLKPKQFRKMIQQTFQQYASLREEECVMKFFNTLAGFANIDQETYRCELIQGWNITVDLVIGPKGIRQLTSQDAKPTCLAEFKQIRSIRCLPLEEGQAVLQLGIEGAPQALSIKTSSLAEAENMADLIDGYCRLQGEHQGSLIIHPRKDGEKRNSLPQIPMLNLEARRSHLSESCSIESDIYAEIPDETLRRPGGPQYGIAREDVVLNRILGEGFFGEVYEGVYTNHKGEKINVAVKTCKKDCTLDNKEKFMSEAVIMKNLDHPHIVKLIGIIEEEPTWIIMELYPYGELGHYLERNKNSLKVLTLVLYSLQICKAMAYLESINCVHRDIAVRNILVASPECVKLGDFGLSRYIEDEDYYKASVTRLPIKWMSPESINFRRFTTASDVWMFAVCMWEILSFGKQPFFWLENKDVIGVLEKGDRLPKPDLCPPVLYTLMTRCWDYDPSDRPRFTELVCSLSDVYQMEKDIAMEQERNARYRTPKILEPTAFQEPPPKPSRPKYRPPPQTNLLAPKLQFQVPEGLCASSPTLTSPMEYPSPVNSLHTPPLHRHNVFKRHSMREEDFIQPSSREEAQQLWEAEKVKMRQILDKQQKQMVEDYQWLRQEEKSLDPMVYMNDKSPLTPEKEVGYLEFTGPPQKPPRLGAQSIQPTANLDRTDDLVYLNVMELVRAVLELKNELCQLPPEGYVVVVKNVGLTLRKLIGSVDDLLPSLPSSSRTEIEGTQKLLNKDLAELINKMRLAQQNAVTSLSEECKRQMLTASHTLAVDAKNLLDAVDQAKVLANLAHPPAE
Cav32 inh = Cav3.2 calcium influx blockers – cell-based, Fluo-4 calcium fluorescence, FDSS, MLSMR library, primary screen | Voltage-dependent T-type calcium channel subunit alpha-1H (Homo sapiens), O95180 | Cav3.2-expressing cells; active compounds read low | B-score at 10 µM | hit rate 4% among 100,000 | AID 449739, 2010;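 active = single-dose well whose peak fluorescence ratio is a statistical outlier from its plate by either plate-standardised score or position-corrected B-score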
CD11b adhes enh = enhancers of CD11b/CD18 adhesion to fibrinogen, primary screen, K562 cells, luminescence; ATPlite luminescence; hit rate 0.07% among 93,000; Integrin beta-2 (Homo sapiens) + Integrin alpha-M (Homo sapiens), P05107+P11215; activation, % at 10 µM;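 active = 10 µM primary screen giving 50% or more activity, confirmed by 40% or more on retest at that dose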
CD11b adhes inh = inhibitors of CD11b/CD18 adhesion to fibrinogen, primary screen, K562 cells, luminescence | ATPlite luminescence; Mn2+ added to activate the integrin | hit rate 0.54% among 93,000 | Integrin beta-2 (Homo sapiens) + Integrin alpha-M (Homo sapiens), P05107+P11215 | inhibition, % at 10 µM;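 active = primary inhibition of 50% or more at 10 µM, then 40% or more on retest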
Starred values were filed as active, the others as inactive; · = not tested or not shown. Compounds with a hit are over-represented: about 4.2% of the library has one in this group of screens.

SMILES	E coli RNAP	PTK2B oligo ant	Cav32 inh	CD11b adhes enh	CD11b adhes inh
CC1(C)CC(=O)C(C=NCC2CCN(C(=O)Nc3ccc(Cl)c(Cl)c3)CC2)=C(O)C1	·	0.64	-3.3*	-6	1
COC(=O)C1=C(N)Oc2cc(C)n(CC3CCCO3)c(=O)c2C1c1ccccc1OC (configuration not stated)	4	-0.27	0.032	·	·
O=C(CSc1nc2ccccc2[nH]1)Nc1ccc2c(c1)OCCO2	7	-0.12	-3.9*	5	-4
O=C(CSc1nnc(-c2cccs2)n1-c1ccccc1)NCc1ccc2c(c1)OCO2	-2	-0.67	-0.99	0	-7
CNC(=S)NNC(=O)c1cccn(Cc2ccc(Cl)c(Cl)c2)c1=O	·	0.09	-0.35	·	·
O=C(Cn1nc(C(F)(F)F)c2c1CCCC2)Nc1ccc2c(c1)OCO2	2	0.25	-4.9*	-4	-9
c1ccc(-c2nnc(N3CCN(c4ccccn4)CC3)c3ccccc23)cc1	-9	-2.4	-5.6*	0	4
O=C(CSc1ccccc1C(=O)NCc1ccccc1)NC1CCCCCCC1	·	-0.38	·	-1	-6
O=C(NCc1ccc(OC(F)(F)F)cc1)C12CN(Cc3ccccc3)CC1C(c1cccc([N+](=O)[O-])c1)=NO2 (configuration not stated)	·	·	-3.8*	1	-1
Cc1nnc(SCc2ccc(C(=O)O)cc2)s1	·	0.43	1.5	2	0
CCc1cccc(NC(=O)CN(c2ccc(OC)cc2)S(=O)(=O)c2c(C)n[nH]c2C)c1	3	-3.2*	-4.2*	2	-9
O=C(CCc1ccccc1)NC(=S)Nc1cc(C(F)(F)F)ccc1N1CCOCC1	·	-1.6	-5.7*	·	·
Cc1cc(C)n(-c2nnc(C)n2/N=C/c2ccco2)n1	5	0.81	0.16	-5	-1
Brc1ccc2c(c1)OCCOCCOCCOCCOCCOCCO2	·	1.1	·	·	·
CCCn1c(N)c(C(=S)NC(=O)C2CC2)c(=O)n(C)c1=O	·	-0.04	·	·	·
C=CCCCN(Cc1ccccc1)S(=O)(=O)c1ccccc1Br	·	·	-3.7*	·	·
O=C(Nc1ccc(NC(=S)NC(=O)C(c2ccccc2)c2ccccc2)cc1)c1ccccc1	·	-1.4	-4.3*	·	·
CC(C)c1ccccc1NC(=O)COC(=O)/C=C/c1cccc([N+](=O)[O-])c1	·	·	·	15	-7
COc1cc(C(C(=O)NC2CCCCC2)N(Cc2cccs2)C(=O)Cc2c[nH]c3ccccc23)cc(OC)c1OC (configuration not stated)	·	-1.4	-6.5*	-3	10
CCC(=O)Oc1ccc(C(=O)Nc2ccc3c(c2)C(=O)N(C2CCCCC2)C3=O)cc1	·	-2.7	-1.3	-1	-30
COc1ccc2nc3c(cc2c1)c(NC(=O)c1cccs1)nn3CC(C)C	-4	-3.4*	·	14	12
O=C(COc1ccccc1Cl)NCCC1=CCCCC1	·	·	·	-1	6
Clc1ccc2c(c1)-c1nnc(Br)n1-c1ccccc1S2	·	-2	-3.9*	·	·
COc1ccc(C2CC(c3ccc(Cl)cc3)Nc3nc(NC(=O)c4ccco4)nn32)cc1 (configuration not stated)	9	-1.4	-3.9*	·	·
Cc1ccc(S(=O)(=O)N2CCN(CC(=O)NC3CCCc4ccccc43)CC2)cc1C (configuration not stated)	·	-0.77	-3.3	-3	10
SMILES	E coli RNAP	PTK2B oligo ant	Cav32 inh	CD11b adhes enh	CD11b adhes inh
CCOC(=O)c1nnn(CC(=O)N2N=C(c3cccc4ccccc34)CC2c2ccccc2)c1C(=O)OCC (configuration not stated)	·	0.18	-5.5*	·	·
Cc1cc2ncn(-c3ncnc4sc5c(c34)CCC(C)C5)c2cc1C (configuration not stated)	·	-0.24	·	0	-6
COc1ccc(CCNC(=O)CSc2cn(Cc3cccc(C)c3)c3ccccc23)cc1OC	·	·	-4.3*	·	·
O=C(NC1CCCC1)c1cccc(S(=O)(=O)N2CCCCC2)c1	1	0.16	·	0	-5
CC(C)C(=O)N1CCC(CN=Cc2c(O)n(C3CCCCC3)c(=O)n(C3CCCCC3)c2=O)CC1	2	-2.6	-11*	-3	9
Cc1sc(NC(=O)CN(Cc2ccc(F)cc2)C(=O)C(C)(C)C)c(C(N)=O)c1C	·	·	·	5	-10
CC(C)(C)c1cc(/C=N/NC(=O)Cc2nc3ccccc3[nH]2)cc(C(C)(C)C)c1O	·	0.43	-7.6*	0	-12
COc1cc2c(cc1OC)C1(Nc3c-2c(-c2ccccc2)nn3-c2ccccc2)C(=O)Nc2ccccc21 (configuration not stated)	·	-3.2*	-1.4	8	-15
Cc1cc(-c2cccc([N+](=O)[O-])c2)nc2ccc3ccccc3c12	·	0.03	-0.074	·	·
CCCn1nc([N+](=O)[O-])c(C(C#N)c2nc3ccccc3s2)c(Cl)c1=O (configuration not stated)	·	-3.2*	-4.4*	-8	95*
NC(=O)COC(=O)CN1C(=O)C2CCCCC2C1=O (configuration not stated)	·	·	·	4	-10
O=C(c1cc2n(n1)C(C(F)(F)F)CC(c1ccco1)N2)N1CCc2ccccc2C1 (configuration not stated)	8	-0.77	-3.7*	4	12
O=C(CN(C(=O)Cn1nnc(-c2cccs2)n1)c1ccc2c(c1)OCCO2)NC1CCCCC1	0	-0.71	-4.1*	3	-7
O=C(C1=C[C@H](c2coc3ccccc3c2=O)C[C@H](OCCCCO)O1)N1CCOCC1	·	·	-1.5	·	·
CCC(C)NS(=O)(=O)c1ccc(OCC(=O)N2CCCC2)cc1 (configuration not stated)	·	0.18	-0.12	·	·
CSc1nc2ccc(S(=O)(=O)N(C)C)cc2s1	·	0.59	0.25	-4	-6
CCCC1=C(C(=O)OCC)C(c2ccc(NC(C)=O)cc2)NC(=O)N1 (configuration not stated)	1	-0.68	0.19	-5	-28
O=C(NCc1ccccc1)C(c1ccc(O)cc1)N(C(=O)Cn1nnc(-c2cccs2)n1)c1ccc2c(c1)OCCO2 (configuration not stated)	·	-2.8	-3.4	·	·
Cc1ccccc1C(=O)/C=C1/c2ccccc2CC(C)(C)N1C	·	-0.38	-3.9*	·	·
COc1ccc(-c2nc3ccccn3c2NCc2ccc3c(c2)OCO3)cc1	·	-0.2	-4*	·	·
CCC(CC)C(=O)Nc1cccc(/C(C)=N\NC(=O)c2ccc(C)s2)c1	·	-0.62	-5.8*	0	10
CCOc1ccccc1N1CCN(C(=O)Nc2cccc(Cl)c2)CC1	-4	0.3	-6.1*	-5	0
CCCn1nnc(NC(=O)c2ccc(-c3cccc(Cl)c3)o2)n1	·	0.54	-5*	·	·
Cc1ccc(-c2ccc(/C=N/c3ncn[nH]3)o2)cc1Cl	1	0.52	-6.7*	-3	·
Cc1ccc(SCC2(O)CCN(S(=O)(=O)c3ccc(Cl)cc3)CC2)cc1	·	-2.2	-6.1*	·	·

Screening data (PubChem)
